From ChEMBL document CHEMBL4513216, “Probing the Open Global Health Chemical Diversity Library for Multistage-Active Starting Points for Next-Generation Antimalarials” (ACS Infect Dis, 2020)
About 2,100 (3.2%) of roughly 65,000 compounds showed an effect of 50% or more. The median lay at about -52%. Shown is part of a subset that was picked to be rich in strong results.

The compounds below were run on Plasmodium falciparum (assay: Screen against P. falciparum Asexual Blood Stage (ABS), at 5uM). Details: tested at 5 uM.
Assay type: functional, Dd2
In the case of `COc1ccc(C2=CCN(C(=O)CN(CC(N)=O)C(C)C)CC2)cc1`, the INHIBITION is reported as -68.8%.
`Cc1cc(CN2CCCCC2Cn2cncn2)no1` (stereo not given) showed an INHIBITION of 57.3%.
In the case of `COc1cccc(OCCNS(=O)(=O)Cc2ccccc2)c1`, the INHIBITION is reported as -91.8%.
`Cc1ccc2c(ccn2CCC(=O)NC[C@@H]2CCCN3CCCC[C@H]23)c1` showed an INHIBITION of 52%.
With `COc1cc(N2CCC3(CC2)CN(CCO)c2ccccc23)ncn1` the INHIBITION was 47.1%.
With `CC(C)C(=O)N1CCC2(CCN2CC2CC2)C1` (stereo not given) the INHIBITION was -74.5%.
With `Cc1cnn(C2CN(c3ccccc3S(=O)(=O)C(F)(F)F)C2)c1` the INHIBITION was -111%.
Compound `CCN(CC)C1CCN(C(=O)NCc2cccc(-n3cccn3)c2)C1` (stereo not given) has an INHIBITION of -61.3%.
In the case of `Cc1nccn1CCC1CCCCN1Cc1ccncc1` (stereo not given), the INHIBITION is reported as -88.5%.
Compound `COc1cc(-c2cccc3c2OC(CN)C3)ccc1O` (stereo not given) has an INHIBITION of 38%.
For `COCCOCC1(CNCc2ccc(F)cc2)C[C@@H](O)[C@@H](O)C1` (stereo not given in full), the INHIBITION was 63.6%.
Work on `Cn1ccnc1CN1C[C@@H](CN2CCC(CO)CC2)[C@@H](CO)C1` yielded an INHIBITION of -1.49%.
`Cc1cc(-c2nccs2)nc(C2CCN(Cc3ccncc3)CC2)n1` gave an INHIBITION of -25.9%.
For `CCC(O)(CNCc1ncc[nH]1)c1ccc(Br)cc1` (stereo not given), the INHIBITION was 67.5%.
With `CN(CCCc1cc(-c2ccc(F)cc2)n(C)n1)CC(=O)NC(N)=O` the INHIBITION was -152%.
`Cc1nc(CNC(=O)Nc2ccc3c(c2)CCCC(=O)N3)sc1C` gave an INHIBITION of -39.6%.
`CCCn1ncc(-c2ccnc(N[C@@H]3C[C@H]4CC[C@@H]3C4)n2)c1C` showed an INHIBITION of -34.5%.
`CC(C)(NCc1cccc(C#N)c1)c1ccc2c(c1)OCO2` was tested, and the INHIBITION was 51.5%.
`Clc1ccc(C2(NCc3noc(C4CC4)n3)CCCC2)cc1` was tested, and the INHIBITION was 68.5%.
`CCN(CC)Cc1ccc(C(=O)NC2CCc3cc(F)ccc32)o1` (stereo not given) showed an INHIBITION of 16.3%.
`CCn1ncc(CN2C[C@@H]3CCCN3C[C@@H]2CCSC)c1C` gave an INHIBITION of -116%.
`CNS(=O)(=O)c1cccc(C(C)NCc2cccc(OC)c2)c1` (stereo not given) gave an INHIBITION of 3.75%.
Work on `Cc1ccc(NC2CCN(C(=O)c3ccc(C)o3)CC2)nn1` yielded an INHIBITION of 53.6%.
`CN(C)[C@@H]1CO[C@H](CNC(=O)Nc2ccccc2)[C@H]1O` was tested, and the INHIBITION was -60.7%.
With `CCCN1C[C@@H]2CC[C@H]1CN(Cc1ccc(-n3cccn3)cc1)C2` the INHIBITION was 30.8%.
In the case of `CN(CCOCC(F)(F)F)CC1CCN(CCO)CC1`, the INHIBITION is reported as 19.4%.
Work on `Cc1cnn(C2CN(CCOc3cccc(C#N)c3)C2)c1` yielded an INHIBITION of -128%.
For `COc1cc(CNCc2ccco2)ccc1OCCO`, the INHIBITION was -66.2%.
With `COCCN1CCC2(CC1)CC(NC(=O)COC)c1ccccc1O2` (stereo not given) the INHIBITION was -38.3%.
In the case of `COc1ncc(CN2C[C@@H]3CC[C@@](O)(c4ccc(C)cn4)[C@@H]3C2)cn1`, the INHIBITION is reported as -72.4%.
With `NC(=O)NCCC(=O)NCc1cccnc1N1CCc2ccccc2C1` the INHIBITION was -73%.
Compound `COc1ccc(NC(=O)c2cccc(CN3CCCC3C)c2)cc1OC` (stereo not given) has an INHIBITION of 51.1%.
`COc1c(CNC2CCOc3c(Cl)cccc32)c(C)nn1C` (stereo not given) gave an INHIBITION of 10.1%.
In the case of `CCc1nnc2n1CCN(CC(O)c1ccc3c(c1)OCCO3)C2` (stereo not given), the INHIBITION is reported as 66.3%.
Compound `CC(C)(C)n1ncc(NCC(O)c2ccccc2)c(Cl)c1=O` (stereo not given) has an INHIBITION of -162%.
`O=C(c1cocn1)N1C[C@H]2CCC[C@@]2(COc2ccccn2)C1` was tested, and the INHIBITION was 52.1%.
Compound `Cc1cnn(CCNCC(O)COc2ccc(Cl)cc2)c1` (stereo not given) has an INHIBITION of -16.9%.
Compound `CSc1ccc(CNC2(c3ccc(F)cc3)CCOCC2)cc1` has an INHIBITION of 31.4%.
`CCC(=O)Nc1cccc(OCC(=O)N2C[C@H]3CC[C@H]2C3)c1` gave an INHIBITION of -137%.
Compound `Clc1ccc2nc(N3CCC(NCCCC4CCOC4)CC3)sc2c1` (stereo not given) has an INHIBITION of 66.2%.
With `CCOc1nnc(CN(CC)CC(=O)Nc2c(F)cccc2F)s1` the INHIBITION was -13.5%.
For `CN(C)C(=O)c1ccc2c(c1)nc(N1CC[C@H](O)C1)n2C`, the INHIBITION was -58.1%.
In the case of `COc1cc(C)sc1C(=O)NCCNc1ccccc1`, the INHIBITION is reported as 18.7%.
Work on `NC(=O)CN1CCC(NC(=O)COc2ccc(Cl)c(Cl)c2)CC1` yielded an INHIBITION of -138%.
Compound `COc1ccc(C[C@H]2CN(c3nnc(C)s3)CC[C@H]2OC)cc1` has an INHIBITION of -2.98%.
For `Cc1noc(C)c1CC(=O)N1CCc2sccc2C1`, the INHIBITION was -48.1%.
`CC(=O)N1CCCC1c1ccnc(Nc2cncnc2)n1` (stereo not given) gave an INHIBITION of -101%.
`CC(C)(C)c1cc(CN2C[C@H]3CC[C@@H](C2)N(Cc2ccccn2)C3)n[nH]1` was tested, and the INHIBITION was 47.7%.
`CN(C)CC(=O)N1CCCC1c1cncc(Oc2ccc(F)cc2)n1` (stereo not given) gave an INHIBITION of 61.2%.
For `CN(C)CC1(O)CCN(C(=O)Cc2ccc3c(c2)CCC3)C1` (stereo not given), the INHIBITION was -116%.
`O=C(COc1coc(CN2CCSCC2)cc1=O)c1ccccc1` showed an INHIBITION of -95.1%.
Compound `CS(=O)(=O)N1CC2(CCN(CC3CCCCC3)CC2)Cc2ccccc21` has an INHIBITION of 63.8%.
Work on `O=C(NC1CCCN(CCCc2ccccc2)C1)c1ccc(Cl)s1` (stereo not given) yielded an INHIBITION of 60.9%.
In the case of `Cc1cc(S(=O)(=O)N2CCC(S(C)(=O)=O)C2)ccc1F` (stereo not given), the INHIBITION is reported as -22.2%.
In the case of `COc1ccc(CN2CCC3(CC2)CN(c2ccccn2)CCO3)cc1`, the INHIBITION is reported as 62.3%.
`Fc1cccc(Cl)c1Cn1ncnc1CSCCN1CCCC1` was tested, and the INHIBITION was 61.7%.
`COCCN1CCC(NC(=O)NCC2(c3cccc(F)c3)CC2)C1` (stereo not given) gave an INHIBITION of -77.2%.
`COCC1(C(=O)N[C@H]2CN(c3ccnc(C)c3)C[C@@H]2C2CC2)CCC1` showed an INHIBITION of -51.7%.
Compound `O=C(NCc1ccco1)[C@H]1CC[C@@H]2[C@@H](CCN2Cc2cccnc2)O1` has an INHIBITION of -34.5%.
For `Cn1cc(CNCCc2nccs2)c(-c2cccnc2)n1`, the INHIBITION was 1.56%.
In the case of `CN(C(=O)Nc1ccccn1)C1CCCN(c2ccccc2)C1=O` (stereo not given), the INHIBITION is reported as 13.9%.
`Cc1cc(C(=O)NC2CCc3c(ccc(=O)n3CCN(C)C)C2)no1` (stereo not given) gave an INHIBITION of -24%.
Compound `Cc1cc(F)cc(S(=O)(=O)NCCCN2CCC(O)CC2)c1` has an INHIBITION of -34.8%.
Compound `COc1ccc(NC(C)c2nnnn2-c2ccccc2)cc1F` (stereo not given) has an INHIBITION of -2.6%.
`CCN(C(=O)CN1CCn2c(nnc2C2CC2)C1)C1=CCCCC1` showed an INHIBITION of -67.6%.
`Cc1nc(C)c(S(=O)(=O)NC(=O)c2sccc2C)s1` gave an INHIBITION of -118%.
`CN(C)c1nc2c(c(N3CCC4(CC3)CNC(=O)C4)n1)CCCC2` showed an INHIBITION of -6.41%.
In the case of `CN(C)CC1CSCCCN1C(=O)c1ccc(C(C)(C)C)cc1` (stereo not given), the INHIBITION is reported as 2.97%.
In the case of `CC(C)c1[nH]c2ncccc2c1CN1CCC(O)CC1`, the INHIBITION is reported as -59.2%.
For `CC(NCc1cccc(Cl)c1)c1ccc(OCC(=O)NC2CC2)cc1` (stereo not given), the INHIBITION was 51.7%.
Compound `COc1cccc(COCC(=O)N2CCCC2Cn2cccn2)c1` (stereo not given) has an INHIBITION of -10.1%.
`CCn1cc(CNc2ccc3nccnc3c2)cn1` showed an INHIBITION of -14.1%.
For `CN1CCCC1CCn1ccnc1-c1nc(-c2ccccc2)no1` (stereo not given), the INHIBITION was 57.6%.
In the case of `Cc1cc(C(=O)N2C[C@@H]3COC[C@]3(CN(C)C)C2)sc1C`, the INHIBITION is reported as -113%.
In the case of `CN(C)CCCNC(=O)c1cnc(Cc2ccc(F)cc2)s1`, the INHIBITION is reported as 27.4%.
`CN(C(=O)NCc1ccncc1)C1CCN(c2ccccc2)C1=O` (stereo not given) showed an INHIBITION of -128%.
In the case of `Cc1cc(N2CCCN(c3ccnc(C)c3)CC2)ccn1`, the INHIBITION is reported as -86.7%.
`Cn1nc(C2CCCN(Cc3ccc(F)c(F)c3)C2)c2nccnc21` (stereo not given) was tested, and the INHIBITION was 23.4%.
`COc1cc(NCc2ncc[nH]2)ccc1Br` showed an INHIBITION of -173%.
`O=C1CN(c2ccc(CNC(=O)Nc3nnc(C4CC4)s3)cc2)CCN1` showed an INHIBITION of -5.48%.
`COCc1nn(C)c2c1CN(Cc1cnn(C)c1)CC2` was tested, and the INHIBITION was -6.19%.
`COc1ccc(C(C)CCNC2CCN(c3ccccn3)CC2)cc1` (stereo not given) gave an INHIBITION of 68.2%.
With `CCO[C@H]1C[C@@H](O)C12CCN(C1Cc3ccccc3C1)CC2` the INHIBITION was -26.8%.
In the case of `CN(Cc1ccc(F)cc1)C(=O)c1ccoc1CN1CCNC(=O)C1`, the INHIBITION is reported as -169%.
`CN(C)C(=O)c1ccc(C2CCCN2C(=O)c2cccc3c2OCC3)s1` (stereo not given) showed an INHIBITION of -53.8%.
Compound `CCc1c(C)nc2cc(C3CCN(Cc4cccc(F)c4)C3)nn2c1O` (stereo not given) has an INHIBITION of 5.05%.
For `CC(O)CN1CCC(CNCc2ccccc2F)CC1` (stereo not given), the INHIBITION was -0.868%.
`CC(C)(C)CN(CCC#N)C(=O)c1cccc(CC#N)c1` showed an INHIBITION of -98%.
Compound `Cc1nc(C)c(C(=O)N2Cc3ccccc3OCC2Cn2ccnc2)s1` (stereo not given) has an INHIBITION of -22.8%.
Work on `NC(=O)CN1CCCC(c2nccnc2Oc2cccc(F)c2)C1` (stereo not given) yielded an INHIBITION of -47.7%.
Compound `c1ccc(Cc2nnc(CN3CCc4cncnc4C3)o2)cc1` has an INHIBITION of 63.6%.
`COc1ccc(OC)c(CNCc2c(C(C)C)nn(C)c2N(C)C)c1` was tested, and the INHIBITION was 69.3%.
Compound `Cc1nc(COc2ccc(CNCCn3cccn3)cc2)cs1` has an INHIBITION of -107%.
`Cc1cc(C)c(C(=O)N2CCCC(O)(CN3CCCC3)C2)cc1C` (stereo not given) showed an INHIBITION of -30.5%.
Compound `O=C(NCC1CC1)[C@H]1C[C@H]2OCC[C@H]2N(CCc2ccccc2)C1` has an INHIBITION of -62.8%.
For `CN(C)CC(=O)N1CC2(CCN(S(=O)(=O)c3ccccc3)C2)C1`, the INHIBITION was -21%.
With `CC(C)CS(=O)(=O)Nc1ccc2c(c1)OCC(C)(C)C(=O)N2C` the INHIBITION was -28.6%.
Compound `CC1COC2(CCN(C(=O)Cc3ccncc3)CC2)C1` (stereo not given) has an INHIBITION of -78.3%.
With `CCN(CC)C1CCN(C(=O)c2cc(-n3cccn3)ccc2Cl)CC1` the INHIBITION was 65.1%.
For `Cc1ccc(C)c(OC2CCN(C(=O)CNc3ccccc3Cl)CC2)c1`, the INHIBITION was -76.6%.
In the case of `Cc1ccc2c(c1)C(NCc1nnc3n1CCCCC3)CCCO2` (stereo not given), the INHIBITION is reported as -74.6%.
`CCNC(=O)[C@@H]1C[C@@H](N)CN1Cc1ccc(-c2ccccc2C#N)o1` was tested, and the INHIBITION was -71.4%.
`CCc1nccn1CCC(=O)N1C[C@@H]2CC[C@H]1CN(C(=O)N(C)C)C2` showed an INHIBITION of -28.8%.
`COC(=O)c1cc(C(=O)N2CCCCCC2)n(-c2ccccc2)n1` showed an INHIBITION of -126%.
In the case of `NCC1Cc2cccc(-c3nccc(N4CCC(O)CC4)n3)c2O1` (stereo not given), the INHIBITION is reported as 20.4%.
